Source: article PMC7862700, “An all-to-all approach to the identification of sequence-specific readers for epigenetic DNA modifications on cytosine”

Assays:
Assay in all cases: DAPPL (digital affinity profiling via proximity ligation, sequencing); 10 mM Tris-HCl pH 7.5, 50 mM NaCl, 1 mM DTT, 4% glycerol, room temperature, 30 min; GST-TFs on glutathione beads, 16-mer random dsDNA library, 0.1% formaldehyde crosslink after washing; high values mean tight binding
Conditions in all cases: protein: recombinant; tags: N-terminal GST; dsDNA, one strand shown
[1] = target: T1, FLI1 (Homo sapiens, UniProt Q01543 1-452)
T1 sequence: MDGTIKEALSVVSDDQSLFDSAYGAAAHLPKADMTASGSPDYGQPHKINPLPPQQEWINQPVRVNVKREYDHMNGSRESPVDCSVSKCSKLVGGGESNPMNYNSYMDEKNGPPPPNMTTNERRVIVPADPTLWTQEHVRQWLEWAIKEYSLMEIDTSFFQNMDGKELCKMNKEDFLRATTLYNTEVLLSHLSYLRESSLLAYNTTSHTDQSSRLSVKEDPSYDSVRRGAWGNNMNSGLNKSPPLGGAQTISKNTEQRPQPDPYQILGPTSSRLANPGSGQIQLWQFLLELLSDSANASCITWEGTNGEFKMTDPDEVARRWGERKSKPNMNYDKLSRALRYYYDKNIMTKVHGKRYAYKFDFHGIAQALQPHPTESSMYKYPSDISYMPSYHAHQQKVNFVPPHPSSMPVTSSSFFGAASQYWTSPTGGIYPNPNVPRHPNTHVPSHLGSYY
Summary of the method: (§1)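 After expression in yeast as GST fusions, human transcription factors were bound to glutathione beads, DNA-barcoded and mixed with a tag-only sample. The pools were incubated with 200 nmole of a 16-mer random double-stranded DNA library in Tris/NaCl/DTT/glycerol buffer (30 min, room temperature), washed and crosslinked with 0.1% formaldehyde. Proximity ligation with BsaI/T4 ligase ran for 1 h at 37 °C, before PCR amplification and sequencing on an Illumina NextSeq500. Binding signal is a hexamer's read frequency for a factor divided by its frequency for the tag-only sample.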

[2] = target: T2, ELK1 (Homo sapiens, UniProt P19419 1-428)
T2 sequence: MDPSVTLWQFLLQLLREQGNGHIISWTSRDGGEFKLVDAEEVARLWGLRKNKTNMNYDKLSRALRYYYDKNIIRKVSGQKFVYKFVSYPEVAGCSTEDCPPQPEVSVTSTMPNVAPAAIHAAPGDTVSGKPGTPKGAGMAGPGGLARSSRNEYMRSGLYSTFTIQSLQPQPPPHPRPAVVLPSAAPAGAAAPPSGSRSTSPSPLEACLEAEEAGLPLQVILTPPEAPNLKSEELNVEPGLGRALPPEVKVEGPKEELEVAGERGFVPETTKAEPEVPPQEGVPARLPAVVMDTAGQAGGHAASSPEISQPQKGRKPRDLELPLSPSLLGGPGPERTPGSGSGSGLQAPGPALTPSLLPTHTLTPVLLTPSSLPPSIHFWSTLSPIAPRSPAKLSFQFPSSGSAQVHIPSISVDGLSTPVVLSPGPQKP
Summary of the method: as §1

[3] = target: T3, GABPA (Homo sapiens, UniProt Q06546 1-454)
T3 sequence: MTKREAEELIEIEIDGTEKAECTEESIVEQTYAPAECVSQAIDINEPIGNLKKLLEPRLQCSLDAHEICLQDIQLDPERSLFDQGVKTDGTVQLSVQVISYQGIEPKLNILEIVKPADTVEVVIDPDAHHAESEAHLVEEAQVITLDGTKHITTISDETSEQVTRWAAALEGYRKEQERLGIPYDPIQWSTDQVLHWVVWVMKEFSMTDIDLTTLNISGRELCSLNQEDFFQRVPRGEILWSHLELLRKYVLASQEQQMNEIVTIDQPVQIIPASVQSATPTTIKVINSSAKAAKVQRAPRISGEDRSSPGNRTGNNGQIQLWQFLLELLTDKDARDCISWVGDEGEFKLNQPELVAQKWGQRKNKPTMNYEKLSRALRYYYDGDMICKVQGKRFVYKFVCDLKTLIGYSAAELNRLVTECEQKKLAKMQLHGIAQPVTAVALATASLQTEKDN
Summary of the method: as §1

[4] = target: T4, ERG (Homo sapiens, UniProt P11308 1-479)
T4 sequence: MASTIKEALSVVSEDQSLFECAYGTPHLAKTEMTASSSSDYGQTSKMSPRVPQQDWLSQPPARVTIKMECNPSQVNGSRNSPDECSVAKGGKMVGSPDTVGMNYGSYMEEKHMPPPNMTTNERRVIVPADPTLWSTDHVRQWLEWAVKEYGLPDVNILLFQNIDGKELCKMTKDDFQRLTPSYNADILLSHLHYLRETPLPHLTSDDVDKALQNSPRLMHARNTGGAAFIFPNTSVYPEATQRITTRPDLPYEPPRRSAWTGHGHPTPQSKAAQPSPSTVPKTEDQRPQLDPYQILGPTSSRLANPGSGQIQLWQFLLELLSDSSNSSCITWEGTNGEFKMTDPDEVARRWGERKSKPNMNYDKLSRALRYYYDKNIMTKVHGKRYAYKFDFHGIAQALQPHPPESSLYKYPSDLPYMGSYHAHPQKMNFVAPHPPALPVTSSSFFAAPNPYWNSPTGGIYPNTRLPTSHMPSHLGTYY
Summary of the method: as §1

[5] = target: ELF1 (Homo sapiens, UniProt P32519 1-619)
ELF1, sequence (P32519 whole entry): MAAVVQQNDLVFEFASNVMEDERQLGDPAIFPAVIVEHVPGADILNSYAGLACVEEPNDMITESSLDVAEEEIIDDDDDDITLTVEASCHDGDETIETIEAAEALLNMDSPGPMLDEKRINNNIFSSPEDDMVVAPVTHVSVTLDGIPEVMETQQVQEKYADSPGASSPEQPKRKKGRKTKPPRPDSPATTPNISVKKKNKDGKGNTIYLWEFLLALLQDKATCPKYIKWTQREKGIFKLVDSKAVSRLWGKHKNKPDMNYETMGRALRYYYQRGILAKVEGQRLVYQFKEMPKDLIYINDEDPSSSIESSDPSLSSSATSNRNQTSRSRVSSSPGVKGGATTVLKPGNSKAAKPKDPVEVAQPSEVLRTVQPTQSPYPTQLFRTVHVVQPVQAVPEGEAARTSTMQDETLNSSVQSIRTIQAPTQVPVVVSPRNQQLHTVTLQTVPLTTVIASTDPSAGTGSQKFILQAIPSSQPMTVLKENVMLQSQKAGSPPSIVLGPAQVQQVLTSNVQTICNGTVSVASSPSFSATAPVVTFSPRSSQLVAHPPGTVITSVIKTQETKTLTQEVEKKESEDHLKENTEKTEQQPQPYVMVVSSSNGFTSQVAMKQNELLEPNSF
Summary of the method: as §1

[6] = target: T5, EHF (Homo sapiens, UniProt Q9NZC4 1-300)
T5 sequence: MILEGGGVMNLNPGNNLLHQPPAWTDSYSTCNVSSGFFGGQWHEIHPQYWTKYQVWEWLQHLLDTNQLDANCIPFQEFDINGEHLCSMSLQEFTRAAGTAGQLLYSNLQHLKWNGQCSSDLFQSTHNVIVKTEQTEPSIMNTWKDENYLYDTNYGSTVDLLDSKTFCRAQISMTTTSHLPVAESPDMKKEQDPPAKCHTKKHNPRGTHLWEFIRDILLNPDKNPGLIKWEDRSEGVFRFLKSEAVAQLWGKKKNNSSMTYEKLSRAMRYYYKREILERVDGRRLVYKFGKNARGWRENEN
Summary of the method: as §1

[7] = target: SPI1 (Homo sapiens, UniProt P17947 1-270)
Summary of the method: as §1

[8] = target: SPIB (Homo sapiens, UniProt Q01892 1-262)
SPIB, sequence (Q01892 whole entry): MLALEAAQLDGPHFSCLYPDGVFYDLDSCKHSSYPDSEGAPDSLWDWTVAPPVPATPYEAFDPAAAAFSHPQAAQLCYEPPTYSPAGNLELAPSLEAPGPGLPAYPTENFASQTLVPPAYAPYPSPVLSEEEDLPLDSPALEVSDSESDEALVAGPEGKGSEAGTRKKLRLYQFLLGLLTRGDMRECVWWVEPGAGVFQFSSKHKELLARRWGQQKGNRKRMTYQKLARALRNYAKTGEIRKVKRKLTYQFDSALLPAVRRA
Summary of the method: as §1

[9] = target: T6, ELK3 (Homo sapiens, UniProt P41970 1-407)
T6 sequence: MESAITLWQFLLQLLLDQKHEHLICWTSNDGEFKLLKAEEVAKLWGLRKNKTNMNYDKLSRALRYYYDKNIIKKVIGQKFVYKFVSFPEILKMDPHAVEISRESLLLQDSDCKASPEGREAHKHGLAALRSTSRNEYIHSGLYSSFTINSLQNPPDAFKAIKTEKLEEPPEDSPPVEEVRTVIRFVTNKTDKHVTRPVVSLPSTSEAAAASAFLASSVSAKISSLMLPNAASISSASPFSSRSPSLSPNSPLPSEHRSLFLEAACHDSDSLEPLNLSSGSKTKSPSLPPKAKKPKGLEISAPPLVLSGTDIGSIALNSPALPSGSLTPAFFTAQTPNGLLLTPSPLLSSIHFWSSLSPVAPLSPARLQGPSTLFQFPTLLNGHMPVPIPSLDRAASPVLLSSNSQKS
Summary of the method: as §1

Sequence | binding signal [1] | binding signal [2] | binding signal [3] | binding signal [4] | binding signal [5] | binding signal [6] | binding signal [7] | binding signal [8] | binding signal [9]
ATCTCG | 1.41 fold enrichment (6-mer frequency, TF over GST control) | 1.27 fold enrichment (6-mer frequency, TF over GST control) | 1.42 fold enrichment (6-mer frequency, TF over GST control) | 1.23 fold enrichment (6-mer frequency, TF over GST control) | 1.39 fold enrichment (6-mer frequency, TF over GST control) | 1.34 fold enrichment (6-mer frequency, TF over GST control) | 1.37 fold enrichment (6-mer frequency, TF over GST control) | 1.26 fold enrichment (6-mer frequency, TF over GST control) | 1.26 fold enrichment (6-mer frequency, TF over GST control)
TTCTCT | 1.29 fold enrichment (6-mer frequency, TF over GST control) | 1.3 fold enrichment (6-mer frequency, TF over GST control) | 1.27 fold enrichment (6-mer frequency, TF over GST control) | 1.32 fold enrichment (6-mer frequency, TF over GST control) | 1.33 fold enrichment (6-mer frequency, TF over GST control) | 1.27 fold enrichment (6-mer frequency, TF over GST control) | 1.3 fold enrichment (6-mer frequency, TF over GST control) | 1.16 fold enrichment (6-mer frequency, TF over GST control) | 1.29 fold enrichment (6-mer frequency, TF over GST control)
AGATTC | 1.15 fold enrichment (6-mer frequency, TF over GST control) | 1.14 fold enrichment (6-mer frequency, TF over GST control) | 1.16 fold enrichment (6-mer frequency, TF over GST control) | 1.19 fold enrichment (6-mer frequency, TF over GST control) | 1.21 fold enrichment (6-mer frequency, TF over GST control) | 1.2 fold enrichment (6-mer frequency, TF over GST control) | 1.22 fold enrichment (6-mer frequency, TF over GST control) | 1.14 fold enrichment (6-mer frequency, TF over GST control) | 1.07 fold enrichment (6-mer frequency, TF over GST control)
TATTTT | 1.3 fold enrichment (6-mer frequency, TF over GST control) | 1.3 fold enrichment (6-mer frequency, TF over GST control) | 1.34 fold enrichment (6-mer frequency, TF over GST control) | 1.39 fold enrichment (6-mer frequency, TF over GST control) | 1.31 fold enrichment (6-mer frequency, TF over GST control) | 1.44 fold enrichment (6-mer frequency, TF over GST control) | 1.35 fold enrichment (6-mer frequency, TF over GST control) | 1.32 fold enrichment (6-mer frequency, TF over GST control) | 1.36 fold enrichment (6-mer frequency, TF over GST control)
TCTCGG | 1.69 fold enrichment (6-mer frequency, TF over GST control) | 1.41 fold enrichment (6-mer frequency, TF over GST control) | 1.5 fold enrichment (6-mer frequency, TF over GST control) | 1.38 fold enrichment (6-mer frequency, TF over GST control) | 1.46 fold enrichment (6-mer frequency, TF over GST control) | 1.29 fold enrichment (6-mer frequency, TF over GST control) | 1.52 fold enrichment (6-mer frequency, TF over GST control) | 1.44 fold enrichment (6-mer frequency, TF over GST control) | 1.42 fold enrichment (6-mer frequency, TF over GST control)
TTCCCG | 1.8 fold enrichment (6-mer frequency, TF over GST control) | 1.73 fold enrichment (6-mer frequency, TF over GST control) | 1.93 fold enrichment (6-mer frequency, TF over GST control) | 2.03 fold enrichment (6-mer frequency, TF over GST control) | 1.82 fold enrichment (6-mer frequency, TF over GST control) | 1.98 fold enrichment (6-mer frequency, TF over GST control) | 2.02 fold enrichment (6-mer frequency, TF over GST control) | 2.17 fold enrichment (6-mer frequency, TF over GST control) | 1.78 fold enrichment (6-mer frequency, TF over GST control)
CTCTAC | 1.51 fold enrichment (6-mer frequency, TF over GST control) | 1.51 fold enrichment (6-mer frequency, TF over GST control) | 1.56 fold enrichment (6-mer frequency, TF over GST control) | 1.6 fold enrichment (6-mer frequency, TF over GST control) | 1.59 fold enrichment (6-mer frequency, TF over GST control) | 1.54 fold enrichment (6-mer frequency, TF over GST control) | 1.45 fold enrichment (6-mer frequency, TF over GST control) | 1.63 fold enrichment (6-mer frequency, TF over GST control) | 1.27 fold enrichment (6-mer frequency, TF over GST control)
